The values that follow come from PubChem BioAssay AID1794844 (National Center for Advancing Translational Sciences (NCATS), 2023).

Among all 2,800 compounds or so, fewer than 10 were called active. Another 7% or so got no clear call; they are omitted. Calls come from the whole dose curve; as a rule, active = well fitted inhibition curve with a large enough effect; inconclusive = small, poorly fitted or top-dose-only effect; inactive = no such curve, though single readings can be large or run the other way. The list is a sample of the results.
Potency is the fitted concentration of half-maximal effect.

The target in this test is Metallo-beta-lactamase type 2 (Klebsiella pneumoniae) (UniProt C7C422). The experiment in a line: qHTS to identify inhibitors of the New Delhi Metallo-beta-lactamase (NDM): Nitrocefin screen against the machine-based learning selections. For activity, negative = inhibition: % of control where 0% means no effect. Particulars: NDM-1 enzyme, nitrocefin hydrolysis, absorbance 485 nm; series mostly up to 38.4 µM; activity, negative = inhibition: at the top concentration. From the text: Assay Submitter (PI): James Inglese Ph.D., Patricia Dranchak Ph.D., Mahesh Aitha Ph.D. Assay Development and Screening Technology Laboratory (ADST) National Center for Advancing Translational Sciences (NCATS), Rockville, MD National Institute of Health (NIH), Bethesda, Maryland The metallo-beta-lactamases (MBL) are a main antibiotic resistance mechanism evolved by bacteria. There is an urgent clinical need for MBL inhibitors to mitigate this growing threat. To support a machine-based learning study, qHTS has been used to experimentally test inhibitors identified by prediction tools.
Metallo-beta-lactamase type 2 (Klebsiella pneumoniae), sequence (C7C422 whole entry, looked up): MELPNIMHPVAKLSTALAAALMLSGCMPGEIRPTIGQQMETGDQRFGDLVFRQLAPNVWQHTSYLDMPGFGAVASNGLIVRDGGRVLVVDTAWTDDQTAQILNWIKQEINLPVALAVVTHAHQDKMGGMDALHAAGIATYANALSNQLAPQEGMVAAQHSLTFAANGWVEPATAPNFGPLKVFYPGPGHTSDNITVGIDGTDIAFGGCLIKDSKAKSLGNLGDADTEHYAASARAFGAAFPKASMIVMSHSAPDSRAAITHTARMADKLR
PROTOCOL TABLE (as described by Inglese et al., 2007) SEQUENCE No. (e.g., 1, 2, 3, etc.); […] (e.g., enzyme, Incubation, Reagent, etc.); VALUE; DESCRIPTION Primary Screen 1; NDM-1; 4 uL of 3 nM enzyme [2 nM final] in 50 mM HEPES (pH 7.0), 1 uM […], 0.01% Tween20; Use BioRaptr to dispense into two sets of Aurora black, clear bottom high base 1536-well plates 2; Compounds; 23 nL; Use Pin Tool (Wako) to transfer DMSO control and library compounds in DMSO 3; Incubate; >30 min 4a; Reagent; 2 uL of 50 uM nitrocefin [16.7 uM final] to one set of assay plates 4b; Reagent; 2 uL of 150 uM meropenem [50 uM final] to second set of assay plates 5a; Incubate; 15 min 5b; Incubate; 30 min 6a; Detector; Absorbance at 485 nm (bandwidth = 5 nm, 25 flashes/well) on Tecan Infinity 6b; Detector; Absorbance at 300 nm (bandwidth = 5 nm, 25 flashes/well) on Tecan Infinity NOTES (numbers refer to sequence above) 1; Column 1 of each plate received assay buffer without enzyme and columns 2-48 received enzyme for a final assay concentration of 2 nM. 2; Control plate contained DMSO in columns 1, 2, 3, and 4. 3; Compound interaction with enzyme. 4; Nitrocefin and meropenem substrates were prepared in the same assay buffer as step 1 for a final assay concentration of 16.7 uM and 50 uM, respectively, and added to all wells across respective sets of assay plates. 5; Default reader settings were applied for absorbance read at 485 nm (nitrocefin) or 300 nm (meropenem), bandwidth = 5 nm, 25 flashes/well. References: Inglese J, Shamu CE, Guy RK. 2007. Reporting data from high-throughput screening of small-molecule libraries. Nat Chem Biol. doi:10.1038/nchembio0807-438 Yasgar A, Shinn P, Jadhav A, Auld D, Michael S, Zheng W, Austin CP, Inglese J, Simeonov A. 2008. Compound Management for Quantitative High-Throughput Screening. J Lab Autom 13:79 - 89. doi:10.1016/j.jala.2007.12.004
Consider `COc1cccc(N2C(=O)N[C@@H]3CCN(S(=O)(=O)c4ccccc4)[C@@H]3C2=O)c1`, for which the “activity, negative = inhibition” value is 0.447% [at 57.5 µM] (inactive).

Turning to `Cc1noc2c(N3CCOCC3)cc(-c3cccnc3)nc12`, the “activity, negative = inhibition” value is 5.33% [at 57.5 µM] (inactive).

Take `Cc1nc(CCC(=O)N2CCC(Cc3ccc(C(=O)O)cc3)C2)n[nH]1` (centres undefined): the “activity, negative = inhibition” value is 10.3% (inactive).

With `COCC(=O)N[C@H]1CO[C@H]2[C@@H]1OC[C@@H]2Nc1nccc(-c2cccc(C#N)c2)n1`, the “activity, negative = inhibition” value is 4.59% [at 57.5 µM] (inactive).

Regarding `COC(=O)[C@@H](C)NC(=O)[C@H]1CN(C(=O)c2cccnc2)CCN1S(C)(=O)=O`, the “activity, negative = inhibition” value was 0.882% [at 57.5 µM] (inactive).

On to `OC(c1ccccc1)c1nc(Nc2ccc(C(F)(F)F)cc2)n[nH]1` (centres undefined), for which the “activity, negative = inhibition” value is 7.39% [at 57.5 µM] (inactive).

As to `COc1ccccc1C(O)c1nc(Nc2ccc(C(C)C)cc2)n[nH]1` (centres undefined), the “activity, negative = inhibition” value was 7.45% [at 57.5 µM] (inactive).

In the case of `CC[C@H]1CN(C(C)=O)CC[C@H]1CC(=O)NC(C)C`, the “activity, negative = inhibition” value was -1.15% [at 76.7 µM] (inactive).

On to `COC[C@H]1CCCN1C(=O)[C@@H](C)C1CC[C@@]2(C)CC[C@H](NC(=O)CC(C)(C)C)[C@@H](C)[C@@H]2[C@H]1O` (some centres undefined), for which the “activity, negative = inhibition” value is -2.54% (inactive).

For `Cc1noc(C)c1S(=O)(=O)N1C[C@@H](C(N)=O)[C@H](C2CCN(C)CC2)C1`, the “activity, negative = inhibition” value was 0.0336% (inactive).

`CCNC(=O)[C@@H]1C[C@H](NC(=O)c2ccccc2)CN1Cc1scnc1C`: the “activity, negative = inhibition” value was -0.216% (inactive).

For `C[C@@]1(O)CCN(c2ncccc2C(=O)c2nccs2)C[C@@H]1O`, the “activity, negative = inhibition” value is -0.625% (inactive).

In the case of `Cc1ccc(C(=O)N2CCN(c3nnc4cccc(C)n34)CC2)cc1F`, the “activity, negative = inhibition” value is -3.81% (inactive).

As for `CN(Cc1cc(-c2cccs2)n[nH]1)C(=O)c1cn(CCN)nn1`, the “activity, negative = inhibition” value was 3.42% (inactive).

With `O=C(Cc1c[nH]c2ncc(-c3ccc(Cl)cc3)cc12)NCc1cccnc1`, the “activity, negative = inhibition” value is 5.86% [at 57.5 µM] (inactive).

For the compound `CN1C(=O)C(c2ccccc2)CC12CCN(C(=O)c1cccc(F)c1)CC2` (centres undefined), the “activity, negative = inhibition” value is 5.03% (inactive).

`CN1CC2(CCN(C(=O)c3ccccc3-c3nn[nH]n3)CC2)CC1C(=O)O` (centres undefined): the Potency was 6.69 µM (active).

On to `COc1ccc(-c2nnc3n2CCN(C(=O)C(C)(C)C)C3)cc1`, for which the “activity, negative = inhibition” value is 6.95% [at 57.5 µM] (inactive).

Take `CC(C)(C)c1nnc([C@H]2CCN(Cc3ccco3)C2)o1`: the “activity, negative = inhibition” value is 2.73% [at 76.7 µM] (inactive).

`Cc1nn2cc(CCNCC3(O)CNCCOC3)nc2s1` (centres undefined): the “activity, negative = inhibition” value is 2.59% (inactive).

As to `COc1ccc(OC)c(CNC(=O)CC2CCOCC2)c1`, the “activity, negative = inhibition” value is -2.81% (inactive).

In the case of `COCCN1CCCC2(CCN(C(=O)c3ccccc3)C2)C1` (centres undefined), the “activity, negative = inhibition” value was -3.5% (inactive).

`O=C(O)[C@]12CCCN[C@@H]1CCN(Cc1ccc(-c3ccccn3)cc1)C2`: the “activity, negative = inhibition” value is -17.4% (inactive).

On to `COCCCNC(=O)N1CC(c2nc(CCOCC3CCOCC3)no2)C1`, for which the “activity, negative = inhibition” value is 1.08% (inactive).

Turning to `COc1ccc(CN2CCOc3ccc(C(=O)NCc4ccc(C)cc4)cc3C2)c(OC)c1`, the “activity, negative = inhibition” value is -0.698% (inactive).

Consider `O=C(c1ccc(Cn2cnnn2)cc1)N1CCC2(CC1)[C@H](O)C[C@@H]2OCCO`, for which the “activity, negative = inhibition” value was -2.43% (inactive).

Take `CCCN1CC2(CCN(C(=O)c3ccc(C)nc3)CC2)CC1C(=O)O` (centres undefined): the “activity, negative = inhibition” value is -5.46% (inactive).

`O=C(c1ccccc1)N1CCN2C(=O)N(Cc3ccccc3)C(=O)[C@H]2C1`: the “activity, negative = inhibition” value is -2.63% [at 57.5 µM] (inactive).

With `COc1cccc(NC(=O)N[C@H](C)c2onc(-c3ccc(F)cc3)c2C(=O)O)c1`, the “activity, negative = inhibition” value was -18.1% [at 57.5 µM] (inactive).

Regarding `Cc1ccccc1C1CCCN1Cc1ncccc1C(=O)O` (centres undefined), the Potency was 13.4 µM (active).

With `O=C(N[C@H]1[C@H](O)[C@H](O)C[C@@H]1c1cccnc1)c1ccccn1`, the “activity, negative = inhibition” value is -2.52% [at 57.5 µM] (inactive).

`Cc1ccc2c(n1)N(C)[C@H](CO)CCN(Cc1cccnc1)C2`: the “activity, negative = inhibition” value is 4.8% [at 57.5 µM] (inactive).

Turning to `CC(C)Cc1cc(C(=O)N2C[C@H](C3CC3)[C@@H](N)C2)n(C)n1`, the “activity, negative = inhibition” value was -2.3% (inactive).

Turning to `O=c1c2nc(NCc3cccs3)ccc2ncn1Cc1ccccc1`, the “activity, negative = inhibition” value was 0.467% [at 57.5 µM] (inactive).

In the case of `COc1ncccc1C(=O)N1CCc2c(nc(-c3cccnc3)[nH]c2=O)C1`, the “activity, negative = inhibition” value is 3.94% (inactive).

Take `Cc1cnc(C(=O)N2CCC(N3C(=O)C4(CCCC4)C3c3ccccc3)CC2)cn1` (centres undefined): the “activity, negative = inhibition” value is 0.565% (inactive).

Consider `O=C(Cc1c[nH]c2ncc(-c3cccc(Cl)c3)cc12)NCc1cccnc1`, for which the “activity, negative = inhibition” value is 7.39% [at 57.5 µM] (inactive).

With `CCN1CCN(C2(C(=O)NCCc3ccccc3)Cc3ccccc3C2)CC1`, the “activity, negative = inhibition” value was -0.956% (inactive).

`Cc1nc(C(=O)N2CCC(c3nnc(CN4CCCC4)n3C)CC2)cs1`: the “activity, negative = inhibition” value is -8.34% (inactive).

As for `C[C@@H](c1ccccc1)N1C(=O)[C@@H]2CN(C(=O)c3ccc(N(C)C)cc3)CCN2C1=O`, the “activity, negative = inhibition” value is 2.81% [at 57.5 µM] (inactive).

Consider `COc1ccc(OC)c(CNC(=O)Cc2cccn2-c2ccc(C)cc2)c1`, for which the “activity, negative = inhibition” value was -4.62% (inactive).

As to `Cc1noc(C)c1S(=O)(=O)N1CCCN(Cc2ccncc2)C(c2ccccc2)CC(=O)NCC1` (centres undefined), the “activity, negative = inhibition” value is 7.54% (inactive).

Turning to `Cc1ccc(-n2nc(C)c([C@@H]3C=C[C@@H](NCc4cccc(C#N)c4)C3)c2C)cc1Cl`, the “activity, negative = inhibition” value is 2.91% [at 57.5 µM] (inactive).

Consider `CCN(CC)Cc1nc(C2(O)CCN(C)CC2)cs1`, for which the “activity, negative = inhibition” value is -1.47% [at 76.7 µM] (inactive).

With `COCCNC(=O)[C@@H]1CCC[C@@H](NC(=O)C2CC2)CN(C)C(=O)C1`, the “activity, negative = inhibition” value is -4.15% [at 57.5 µM] (inactive).

Take `CN1CCOc2c(C(=O)NCCC(N)=O)cc(-c3ccccc3O)cc21`: the “activity, negative = inhibition” value is -0.0482% [at 57.5 µM] (inactive).

As for `COC(=O)[C@H]1CN(C(=O)c2cccnc2)CCN1C(=O)C1CCCCC1`, the “activity, negative = inhibition” value was 2.03% [at 57.5 µM] (inactive).

In the case of `Cc1cccc(CN2CCCC3(CCN(Cc4cccc(O)c4)C3)C2)c1` (centres undefined), the “activity, negative = inhibition” value is 4.09% (inactive).

As to `CC(O)c1cc2n(n1)CCN(C1CCN(C(=O)c3cnccn3)CC1)C2` (centres undefined), the “activity, negative = inhibition” value is 29% (inactive).
